Only a selection was taken, and the strongest signals are over-represented in it overall.
Tested on: Gal(b1-3)[GlcNAc(b1-6)]GalNAc
Experiment: glycan array binding signal (z-score within array); higher = stronger binding
Settings: glycan notation: IUPAC condensed, linker removed
Procedure, shortened: (§1)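 Glycan array data were curated from 3228 arrays in the Consortium for Functional Glycomics database and kept only where the protein sequence was available. Glycan names were converted to IUPAC-condensed notation, and columns mapping to the same glycan were averaged. The binding signal is a within-array Z-score, averaged across arrays of the same protein sequence at different concentrations or buffers and across linkers. Negative Z-scores can be read as non-binding.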

Sequence of 6RG (Lolium perenne) (chain, as listed by the source): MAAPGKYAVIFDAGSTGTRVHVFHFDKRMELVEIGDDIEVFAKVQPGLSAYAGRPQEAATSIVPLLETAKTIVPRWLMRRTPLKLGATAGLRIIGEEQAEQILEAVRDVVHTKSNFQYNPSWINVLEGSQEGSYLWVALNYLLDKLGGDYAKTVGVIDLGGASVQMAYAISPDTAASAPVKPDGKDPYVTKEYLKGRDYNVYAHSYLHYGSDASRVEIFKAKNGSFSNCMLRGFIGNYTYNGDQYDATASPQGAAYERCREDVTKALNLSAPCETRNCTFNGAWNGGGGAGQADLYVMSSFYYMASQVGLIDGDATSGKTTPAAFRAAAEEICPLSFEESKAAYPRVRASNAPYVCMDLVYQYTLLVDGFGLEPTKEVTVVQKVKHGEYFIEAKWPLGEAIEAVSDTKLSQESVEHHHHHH
Sequence of Aggrecan (Rattus norvegicus), NP_071526 (chain, as listed by the source): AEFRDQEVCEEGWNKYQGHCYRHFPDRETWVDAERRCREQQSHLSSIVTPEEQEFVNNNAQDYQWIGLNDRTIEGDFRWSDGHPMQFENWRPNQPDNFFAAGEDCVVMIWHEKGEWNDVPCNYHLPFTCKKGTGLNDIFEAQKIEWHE
Sequence of 6RG (Lolium perenne), B9U140 (B9U140 entry or part of it): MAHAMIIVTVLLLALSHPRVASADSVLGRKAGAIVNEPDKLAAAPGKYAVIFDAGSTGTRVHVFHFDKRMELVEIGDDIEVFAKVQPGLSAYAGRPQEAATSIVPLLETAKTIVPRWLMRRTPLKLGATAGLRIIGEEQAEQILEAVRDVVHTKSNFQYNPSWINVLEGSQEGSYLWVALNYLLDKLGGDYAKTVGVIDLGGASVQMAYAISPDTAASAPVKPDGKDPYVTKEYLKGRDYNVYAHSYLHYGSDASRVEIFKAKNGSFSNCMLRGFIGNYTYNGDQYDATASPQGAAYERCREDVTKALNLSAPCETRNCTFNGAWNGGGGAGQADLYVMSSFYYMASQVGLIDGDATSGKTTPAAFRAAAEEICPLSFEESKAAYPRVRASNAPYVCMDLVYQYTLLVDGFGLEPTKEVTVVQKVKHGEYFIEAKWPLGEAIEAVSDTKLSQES
Sequence of CHI3L1 (Homo sapiens), P36222 (P36222 whole entry): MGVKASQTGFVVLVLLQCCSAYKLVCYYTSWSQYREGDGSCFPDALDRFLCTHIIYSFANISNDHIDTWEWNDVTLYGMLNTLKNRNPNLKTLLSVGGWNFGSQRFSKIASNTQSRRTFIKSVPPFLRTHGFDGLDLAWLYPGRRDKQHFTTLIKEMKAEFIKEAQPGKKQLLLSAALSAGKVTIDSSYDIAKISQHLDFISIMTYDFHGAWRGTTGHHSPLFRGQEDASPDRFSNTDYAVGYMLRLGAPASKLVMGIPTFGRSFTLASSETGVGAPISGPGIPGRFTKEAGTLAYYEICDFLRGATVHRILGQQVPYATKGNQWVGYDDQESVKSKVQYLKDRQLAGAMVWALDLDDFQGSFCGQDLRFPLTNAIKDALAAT
Sequence of Neurocan (Homo sapiens), O14594 (O14594 other isoform, or with tags, fused parts or gaps): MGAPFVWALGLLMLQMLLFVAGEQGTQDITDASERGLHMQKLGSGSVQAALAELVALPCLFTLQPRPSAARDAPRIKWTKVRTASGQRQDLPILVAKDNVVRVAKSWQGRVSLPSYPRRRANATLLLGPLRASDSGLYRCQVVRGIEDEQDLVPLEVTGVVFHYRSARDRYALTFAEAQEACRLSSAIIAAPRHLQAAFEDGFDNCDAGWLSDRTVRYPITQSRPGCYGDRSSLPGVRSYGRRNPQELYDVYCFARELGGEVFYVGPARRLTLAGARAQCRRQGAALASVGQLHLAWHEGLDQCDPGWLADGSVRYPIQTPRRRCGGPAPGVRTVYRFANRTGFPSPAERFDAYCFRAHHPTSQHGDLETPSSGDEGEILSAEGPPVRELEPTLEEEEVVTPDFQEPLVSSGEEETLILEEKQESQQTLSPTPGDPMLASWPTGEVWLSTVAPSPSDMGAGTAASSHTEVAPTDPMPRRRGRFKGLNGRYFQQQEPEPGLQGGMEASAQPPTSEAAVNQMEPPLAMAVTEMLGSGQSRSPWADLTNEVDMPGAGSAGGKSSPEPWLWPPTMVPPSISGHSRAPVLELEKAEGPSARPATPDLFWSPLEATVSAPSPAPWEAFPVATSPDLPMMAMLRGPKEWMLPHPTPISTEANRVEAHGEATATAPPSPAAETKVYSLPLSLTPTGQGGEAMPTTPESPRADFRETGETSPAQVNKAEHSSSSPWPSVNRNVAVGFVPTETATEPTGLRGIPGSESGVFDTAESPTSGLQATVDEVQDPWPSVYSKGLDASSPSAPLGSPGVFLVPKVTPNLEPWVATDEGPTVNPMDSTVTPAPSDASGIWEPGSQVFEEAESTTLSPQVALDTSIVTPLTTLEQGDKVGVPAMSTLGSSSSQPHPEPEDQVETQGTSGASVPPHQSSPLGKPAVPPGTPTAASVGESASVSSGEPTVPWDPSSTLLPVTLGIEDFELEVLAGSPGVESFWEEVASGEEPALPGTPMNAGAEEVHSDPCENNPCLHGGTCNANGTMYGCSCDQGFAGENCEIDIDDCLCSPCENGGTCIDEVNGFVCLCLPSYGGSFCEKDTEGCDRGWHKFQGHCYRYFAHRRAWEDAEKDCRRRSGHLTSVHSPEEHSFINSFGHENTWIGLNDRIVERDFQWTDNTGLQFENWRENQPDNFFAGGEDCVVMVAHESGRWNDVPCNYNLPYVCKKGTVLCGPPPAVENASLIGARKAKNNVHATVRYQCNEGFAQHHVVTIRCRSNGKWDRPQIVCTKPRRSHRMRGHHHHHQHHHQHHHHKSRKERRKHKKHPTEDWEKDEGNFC

Substance | glycan array binding signal (z-score)
6RG (Lolium perenne) | -0.16
MpAFP RI GFP (Marinomonas primoryensis) | -0.258
HARE (Homo sapiens), Q8WWQ8 | -0.451

Tested on: Gal(b1-3)[Neu5Ac(a2-6)]GlcNAc(b1-6)Gal(b1-4)Glc
Experiment: as above
Settings: glycan notation: IUPAC condensed, linker removed
Procedure, shortened: as §1

Substance | glycan array binding signal (z-score)
6RG (Lolium perenne), B9U140 | -0.249
6RG (Lolium perenne) | 4.25
Aggrecan (Rattus norvegicus), NP_071526 | -0.144

Tested on: Gal(b1-4)GlcNAc(b1-2)Man(a1-3)Man(b1-4)GlcNAc(b1-4)GlcNAc
Experiment: as above
Settings: glycan notation: IUPAC condensed, linker removed
Procedure, shortened: as §1

Substance | glycan array binding signal (z-score)
CHI3L1 (Homo sapiens), P36222 | -0.118
Siglec-8 (Homo sapiens), Q9NYZ4 | -0.306
Neurocan (Homo sapiens), O14594 | 0.015

— the supplement of paper PMC8728848
